From PubChem
NPC1 prom act = qHTS Assay for NPC1 Promoter Activators | Huh7 NPC1 promoter luciferase reporter, 24 h | Potency, µM (series often up to 9.22 µM), for the others: at the top dose activation, most hits filed as activators | 320,000 compounds, 2.4% hits; also: % of control where 0% means no effect; nearly all actives have a fitted effect of over 60% in size
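Stably transfected Huh7 (NPC1 promoter→luciferase), 1500 cells/well in Opti-MEM + 10% FBS, 2 h settle, then compound 24 h at 37 °C. Luminescence after 10 min with Amplite reagent.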
FLuc modulator = qHTS profiling assay for firefly luciferase inhibitor/activator using purifed enzyme and Km concentrations of substrates (counterscreen for miR-21 project). Potency, µM (titrated, usually from 57.5 µM), inactives show top-dose activity change, negative = inhibition, usual class: inhibitors. 360,000 compounds, 6.9% hits. AID 588342, 2011. purified FLuc, Km substrates, luminescence inhibition;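 also: plate controls were vehicle for no effect and reference inhibitor for full effect; nearly all actives have a fitted effect of over 55% in size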
Target sequence (P08659 whole entry, looked up): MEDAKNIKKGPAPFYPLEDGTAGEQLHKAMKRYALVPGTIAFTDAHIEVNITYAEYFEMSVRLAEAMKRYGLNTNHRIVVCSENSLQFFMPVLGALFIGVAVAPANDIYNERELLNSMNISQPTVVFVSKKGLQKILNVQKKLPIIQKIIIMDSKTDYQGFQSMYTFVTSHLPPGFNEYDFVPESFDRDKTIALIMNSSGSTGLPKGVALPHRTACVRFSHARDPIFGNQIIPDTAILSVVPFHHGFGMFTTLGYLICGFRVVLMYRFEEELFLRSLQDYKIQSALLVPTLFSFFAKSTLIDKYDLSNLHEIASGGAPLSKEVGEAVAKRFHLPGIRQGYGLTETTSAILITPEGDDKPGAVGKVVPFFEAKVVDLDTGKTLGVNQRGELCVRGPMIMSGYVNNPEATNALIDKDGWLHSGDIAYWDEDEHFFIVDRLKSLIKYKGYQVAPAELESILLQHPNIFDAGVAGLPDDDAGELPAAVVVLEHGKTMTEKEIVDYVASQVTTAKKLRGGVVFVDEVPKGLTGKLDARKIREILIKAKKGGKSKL
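Purified P. pyralis luciferase, 10 nM final, with Km-level 10 uM D-luciferin and 10 uM ATP in 50 mM Tris acetate pH 7.5, 10 mM Mg acetate, 0.01% Tween-20, 0.05% BSA; 6-point qHTS titration about 60 µM downward; luminescence read.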
Rab9 promoter act = qHTS Assay for Rab9 Promoter Activators; Potency, µM (titrated, usually from 9.22 µM), for the others: at the top dose activation, negative = inhibition, most hits filed as activators; Huh7 Rab9 promoter-luciferase reporter, luminescence, 24 h; AID 485297, 2010; 320,000 compounds, 2.8% hits; also: % of control where 0% means no effect; nearly all actives have a fitted effect of over 60% in size
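Luciferase signal after 10 min detection reagent at ambient indicates Rab9 promoter upregulation; stably transfected Huh7 cells were treated 24 h with compound in DMSO at 37 °C, 5% CO2.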
ELG1 genotox = qHTS screen for small molecules that induce genotoxicity in human embryonic kidney (HEK293T) cells expressing luciferase-tagged ELG1. HEK293T ELG1-luciferase reporter, luminescence, 16 h. Potency, µM (top dose mostly 46 µM), for inactives: at the top dose activity change, positive = activation, actives largely listed as activators. 330,000 compounds, 1.3% hits; also: % of control where 0% means no effect; nearly all actives have a fitted effect of over 60% in size
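16 hr compound incubation (37 °C, 5% CO2) of HEK293T cells carrying luciferase-tagged ELG1; luciferase then measured by ONE-Glo luminescence after 30 min at RT.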
KinaseGlo FLuc = Counterscreen for Luciferase (Kinase-Glo TM) Inhibition | Luciferin 4-monooxygenase (Photuris pensylvanica), Q27757 | Kinase-Glo luciferase, ATP luminescence, 8 min | AID 1379, 2008 | 200,000 compounds, 0.28% hits | Potency, µM (titrated, usually from 38.3 µM), for inactives: at the top dose activity change, negative = inhibition, actives largely listed as inhibitors; also: % is scaled to controls: 0 for no effect and ±100 for the full control effect; nearly all actives have a fitted effect of over 60% in size
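Inhibition of Kinase-Glo luciferase light generation was assessed at 10 uM ATP in pH 7.2 imidazole buffer, with luminescence measured after eight minutes at ambient temperature.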
SMN2 splice enh = qHTS Assay for Enhancers of SMN2 Splice Variant Expression | HEK293 SMN2-luciferase splicing reporter, luminescence, 30-36 h | Potency, µM (series often up to 46.1 µM), for inactives: top-dose activity change, positive = activation, most hits filed as activators | 210,000 compounds, 2.8% hits | AID 1458, 2008; also: % of control where 0% means no effect; nearly all actives have a fitted effect of over 55% in size
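HEK293 cells carry an SMN2 […]–luciferase reporter in which exon 7 inclusion puts luciferase in frame. Cells were plated 10-12 h before compound addition, then incubated 30-36 h at 37C. ONE-Glo luminescence was read; sodium butyrate at 4.5 mM final served as control.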
* marks the source's active call; other numbers are inactive results; ? = inconclusive; / = no result given; [ ] = another dose, or the depositor's remark. The list is not random: actives were taken first. Their share in the collection is about 7.3%. Calls follow the shape of the dose curve; as a rule, active = well fitted curve in the direction sought with a large enough effect; inconclusive = small, poorly fitted or top-dose-only effect, or another doubt; inactive = no such curve, though single readings can be large; an effect the other way counts as inactive or inconclusive. Potency is read from the fitted curve at half-maximal effect.

SMILES | NPC1 prom act | FLuc modulator | Rab9 promoter act | ELG1 genotox | KinaseGlo FLuc | SMN2 splice enh
O=C(Nc1ccccc1)N1CCN(CCc2ccccc2)CC1 | -1% | -2% | -1% | 3% | 0% | 7%
COc1c(C)cccc1C(=O)Nc1ccc(Cl)c(-c2nc3cc(C)ccc3o2)c1 | / | ? | / | / | / | -21%
CCOC(=O)C1CCCN(c2nc3c(S(=O)(=O)c4ccc(C)c(C)c4)nnn3c3ccc(Cl)cc23)C1 (stereo not drawn) | / | -1% | / | / | / | -4%
Cc1ccc(Oc2ccc(C(=O)NCc3ccncc3)cc2)cc1 | -28% | -13% | -20% | 5% | 5% | -83%
CC(C)(C)C(=O)Nc1ccc(C(=O)COC(=O)C2CC2)cc1 | ? | 7.6µM* | 3.5µM* | 11% | / | /
CSc1nc2sc3c(c2c(=O)n1C)CCC(C)C3 (stereo not drawn) | 2% | 13µM* | 19% | 9% | -5% | 1%
C/C(NC(=O)c1cccc(F)c1)=C1/C(=O)C[C@@H]2[C@H]1C2(C)C | 25% | 11µM* | 25% | ? | 0% | 6%
Cc1nn(-c2ccccc2)c(N)c1N=Nc1ccc(Cl)cc1 | 2.5µM* | 8.5µM* | 2µM* | ? | 3% | 22µM*
CCOC(=O)Cn1c(O)c(N=NC(=O)OC)c2ccccc21 | 2% | 3% | 3% | 0% | / | /
Cc1c(NC(=O)c2ccccc2N)cccc1C(=O)O | 1.3µM* | 9.5µM* | 1.8µM* | ? | / | /
Cc1cc(NCCCn2ccnc2)n2nc(-c3ccc(F)cc3)cc2n1 | 18% | 9.5µM* | 8% | 5% | -5% | 26%
Fc1ccccc1-n1ncc2c1ncn1nc(-c3ccccc3Cl)nc21 | / | 0.95µM* | / | / | / | 5%
CCOc1ccc(NC(=O)CSc2nnc(-c3ccncc3)n2-c2ccccc2)cc1 | / | -3% | / | / | / | /
C#CCn1cc(C=C2C(=O)c3ccccc3C2=O)c2ccccc21 | 18% | 2.4µM* | 3% | 17% | -3% | 22%
COc1ccc(C(=O)NCc2ccncc2)cc1OC | -1% | 0% | -3% | 1% | -1% | -11%
O=C(NC(=S)Nc1cnc2ccccc2c1)c1ccccc1 | ? | 7.6µM* | 3.5µM* | ? | -11% | 11µM*
c1ccc(CSc2ncnc3c2cnn3-c2ccccc2)cc1 | ? | 12µM* | ? | ? | 1% | 22µM*
COCC(C)n1c(C)cc(C(=O)CSc2ncccn2)c1C (stereo not drawn) | 3.2µM* | 15µM* | 4µM* | ? | 0% | 11µM*
O=C1CCC/C1=C/Nc1ccc(Cl)cc1 | 1% | -17% | 22% | 11% | -3% | 3%
O=C(Nc1ccc(N2CCN(c3ccc(C(F)(F)F)cn3)CC2)nc1)c1cccs1 | 1% | -4% | -8% | ? | / | /
CCc1ccc(NS(=O)(=O)c2ccc(NC(=O)N3CCCC3)cc2)cc1 | / | 2% | / | / | / | /
COc1ccc(CCN(C)C(=O)c2cc(-c3ccccc3)nc3ccc(C)cc23)cc1OC | ? | 2.4µM* | 3% | ? | / | /
Cc1cc(C)c(OCC(=O)Nc2cccc(O)c2)cc1C | 10% | 1.5µM* | ? | 5.2µM* | 1% | 11%
Clc1ccc(-c2nc3cnccn3c2Nc2ccc3c(c2)OCO3)cc1 | -6% | ? | 1% | -5% | 3% | 1%
Cc1cc(C(=O)Nc2ccccc2C(=O)O)ccc1NC(=O)COc1cccc(C)c1C | 16% | 6µM* | 14% | 29% | / | /
Cc1ccc(-c2cc(C(=O)N3CCN(c4ncccn4)CC3)c3cc(Br)ccc3n2)o1 | 2% | 4.8µM* | -3% | -5% | -2% | -14%
O=C(CSC(=S)N1CCCCC1)N1N=CCC1c1ccccc1 (stereo not drawn) | 26% | 21µM* | 22% | ? | -4% | -4%
